Shown are actives, neighbours in structure and some others; about 19% of the full set was active somewhere.
IL-1B inflam inh: blocks inflammasome-driven IL-1 beta release | activity change, % at 57.5 µM | THP-1 LPS/ATP IL-1B secretion, AlphaLISA, 16 h; hits give low values | AID 743279 | 4.7% of 360,000 active; in the data active = activity change below about -50%; inconclusive = mostly about -30% to -49%; also: % is scaled to controls: 0 for no effect and ±100 for the full control effect
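THP-1 cells pretreated 1 hr with compounds (up to 57.5 uM final), then stimulated with LPS (250 ng/mL final) plus ATP (1.25 mM final); secreted IL-1B measured by AlphaLISA after 16 hr, decreased signal indicating inhibition.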
HepG2 viability: kills HepG2 cells in TGF-b inhibitor counter-screen; HepG2 CAGA-GFP viability, ATP luminescence, 18 h; Potency, µM (doses to about 46.1 µM), for inactives: at the top dose activity change, negative = cytotoxicity, most hits filed as cytotoxic; 0.76% of 410,000 active; AID 588856; also: potency is read from the fitted curve at half-maximal effect
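HepG2 CAGA-GFP cells (1000/well, DMEM with 1% FBS) received compound, then TGF-beta at 500 pg/mL final, and were incubated 18 hours at 37 degrees C. Viability was read by CellTiter-Glo luminescence. Media-only wells were set as complete cell-killing and DMSO as no toxicity.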
DT40 TDP1 no CPT: qHTS for Inhibitors of human tyrosyl-DNA phosphodiesterase 1 (TDP1): qHTS in cells in absence of CPT; Potency, µM (highest dose often 46.2 µM), for inactives: at the top dose activity change, negative = growth inhibition, most hits filed as inhibitors; 15% of 420,000 active; DT40 Tdp1-/- hTDP1 cells, no CPT, ATP luminescence, 48 h; also: potency is read from the fitted curve at half-maximal effect; % is scaled to controls: 0 for no effect and ±100 for the full control effect; nearly all actives have a fitted effect of over 55% in size
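Stably hTDP1-transfected Tdp1-null chicken DT40 cells were treated with library compounds minus camptothecin and grown for at least 48 hr at 37 °C, after which cellular ATP was quantified by luminescence.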
S-ASM inh: human S-ASM enzyme inhibition; P17405; placental ASM, HMU-PC fluorogenic substrate, 60 min; Potency, µM (series often up to 57.5 µM), for the others: top-dose activity change, negative = inhibition, actives largely listed as inhibitors; 0.006% of 340,000 active; also: potency is read from the fitted curve at half-maximal effect
Target sequence (P17405 47-631 limits assumed): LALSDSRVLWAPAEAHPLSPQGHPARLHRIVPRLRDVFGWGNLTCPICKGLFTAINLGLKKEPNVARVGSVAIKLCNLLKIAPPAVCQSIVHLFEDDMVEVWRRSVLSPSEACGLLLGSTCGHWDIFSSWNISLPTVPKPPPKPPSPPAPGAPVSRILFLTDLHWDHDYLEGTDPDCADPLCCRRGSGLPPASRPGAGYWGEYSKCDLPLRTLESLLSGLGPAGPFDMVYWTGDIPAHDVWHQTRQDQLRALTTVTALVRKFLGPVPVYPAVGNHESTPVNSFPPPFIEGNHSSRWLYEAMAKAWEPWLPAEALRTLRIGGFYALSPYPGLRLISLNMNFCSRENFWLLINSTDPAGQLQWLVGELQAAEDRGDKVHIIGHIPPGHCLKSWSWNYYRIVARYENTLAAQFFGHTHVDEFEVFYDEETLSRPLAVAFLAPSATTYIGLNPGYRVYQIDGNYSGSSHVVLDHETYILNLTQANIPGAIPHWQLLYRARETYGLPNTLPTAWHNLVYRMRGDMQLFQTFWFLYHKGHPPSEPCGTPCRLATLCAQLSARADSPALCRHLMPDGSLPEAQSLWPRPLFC
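qHTS format. ASM enzyme prepared from human placenta hydrolyses the fluorogenic substrate HMU-PC0 (9 uM final) over 60 min at 37 °C after a 10 min compound preincubation.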
TGFb inhibitor: TGF-b pathway inhibition; HepG2 CAGA-GFP TGF-b/SMAD3 reporter, GFP fluorescence, 18 h; TGF-beta stimulated, 500 pg/mL final; Potency, µM (highest dose often 46.1 µM), without a hit: at the highest dose activity, negative = inhibition, actives largely listed as inhibitors; 1.2% of 410,000 active; AID 588855; also: potency is read from the fitted curve at half-maximal effect; % is scaled to controls: 0 for no effect and ±100 for the full control effect; nearly all actives have a fitted effect of over 65% in size
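TGF-beta reporter screen: HEPG2 CAGA-GFP, 1% FBS, 500 pg/mL TGF-beta final, 18 h; per-cell GFP summed per well; curves fitted and categorized by class.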
TDP1 cell CPT: growth inhibition of DT40 Tdp1-/-;hTDP1 cells with camptothecin (screen for TDP1 inhibitors). Potency, µM (series often up to 46.2 µM), for the others: top-dose activity change, negative = growth inhibition, most hits filed as inhibitors. chicken DT40 Tdp1-/-;hTDP1 cells + 20 nM CPT, ATP luminescence, 48 h. 12% of 420,000 active; also: potency is read from the fitted curve at half-maximal effect; % is scaled to controls: 0 for no effect and ±100 for the full control effect; nearly all actives have a fitted effect of over 55% in size
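Chicken DT40 Tdp1-/- cells stably complemented with human TDP1 were seeded at 400 cells/well in medium containing 20 nM camptothecin, exposed to pin-transferred compounds, and grown at 37 °C for at least 48 hr. Viability was read as ATP luminescence.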
Starred values were filed as active, the others as inactive; i = inactive; ? = inconclusive; . = not tested or not shown; [ ] = another dose, or the depositor's remark. Unless noted, calls follow the shape of the dose curve; as a rule, active = well fitted curve in the direction sought with a large enough effect; inconclusive = small, poorly fitted or top-dose-only effect, or another doubt; inactive = no such curve, though single readings can be large; an effect the other way counts as inactive or inconclusive.

SMILES	IL-1B inflam inh	HepG2 viability	DT40 TDP1 no CPT	S-ASM inh	TGFb inhibitor	TDP1 cell CPT
COc1ccc(Oc2ncc3ncc(=O)n(Cc4cccs4)c3n2)cc1	.	.	23µM*	.	.	?
CC(=O)O[C@@]1(C(C)=O)CCC2C3C=C(Cl)C4=CC(=O)C5CC5[C@@]4(C)C3CC[C@]21C (stereo partly drawn)	.	.	21µM*	.	.	21µM*
O=C(NC1CCCCC1)N(Cc1cc2cc3c(cc2[nH]c1=O)OCCO3)C1CCCCC1	?	-8%	?	-4%	17%	?
S=C(Nc1ccccc1)Nc1ccc(Cl)cc1Cl	-1	-18%	?	0%	2%	18µM*
CC1Cc2ccccc2N1C(=O)c1ccc(N2CCCCC2)c([N+](=O)[O-])c1 (stereo not drawn)	-7	-36%	?	-2%	?	?
C=CC[C@@H](CC(=O)N[C@H](CO)Cc1ccccc1)C(=O)N[C@H](COC(=O)[C@@H](CC=C)Cc1ccc(F)cc1)Cc1c[nH]c2ccccc12	?	-75%	18µM*	-12%	?	13µM*
CC(C)CC(NC(N)=O)C(=O)OCC(=O)Nc1ccc(OC(F)F)cc1 (stereo not drawn)	-14	-28%	?	0%	-32%	23µM*
Cc1c(O)ccc(NC(=O)/C=C/c2ccccc2)c1C	0	5%	15µM*	-5%	9%	18µM*
COc1ccc(Nc2ccc3cc(S(=O)(=O)N4CCCC4)ccc3n2)cc1OC	.	-28%	21µM*	.	41%	18µM*
CC(C)CNS(=O)(=O)c1ccc(CCC(=O)N2CCN(Cc3ccc4c(c3)OCO4)CC2)cc1	?	-32%	18µM*	4%	-22%	13µM*
CCn1nc(C)cc1C(=O)NC1CC(C)(C)Cc2c1cnn2-c1cccc(F)c1 (stereo not drawn)	i	0%	16µM*	-5%	1%	21µM*
O=C(NCc1ccccc1)C(c1ccccc1)n1c(=O)c(-c2ccco2)nc2ccccc21 (stereo not drawn)	-19	.	21µM*	.	.	?
CCCCN(C(=O)CCSc1ccc(F)cc1)c1c(N)n(Cc2ccccc2)c(=O)[nH]c1=O	-11	3%	-3%	0%	1%	2%
CC(=O)Nc1cc2c3c(cccc3c1)-c1ccccc1-2	-13	-6%	-4%	i	155%	29%
O=C(Cn1ncc2c3ccccc3n(Cc3ccc(Cl)cc3)c2c1=O)N1CCCCCC1	.	1%	10µM*	.	8%	13µM*
Cn1c(=O)c2sccc2n2c(CCCC(=O)Nc3ccc(Oc4ccccc4)cc3)nnc12	.	-38%	16µM*	.	13µM*	?
O=C(CCN1C(=O)C2C3C=CC(C3)C2C1=O)N1CCN(c2cccc(Cl)c2)CC1 (stereo not drawn)	-1	1%	16µM*	-1%	8%	16µM*
COc1ccccc1CCNC(=O)Cn1ccc2cc(S(=O)(=O)N3CCCCC3)ccc21	.	-14%	?	.	-26%	?
Cc1ccc(NC(=O)c2cc3c(s2)CCC3)cc1S(=O)(=O)N1CCOCC1	?	-23%	?	-10%	-12%	?
COCC(=O)N1C[C@H]2CON(C)[C@H]2C[C@H]1c1cccc(-c2ccc(C#N)cc2)c1	13	7%	-11%	6%	-14%	-3%
CN1C(=O)c2ccccc2Sc2ccc(NC(=O)NCc3cccc(Cl)c3)cc21	.	-57%	23µM*	.	10µM*	23µM*
CCCCOCC(O)Cn1c(C)nc2ccccc21 (stereo not drawn)	-3	-1%	?	0%	0%	-6%
O=CNc1cc(-c2cccc(F)c2)cn2c(-c3ccc(F)cc3)cnc12	2	-11%	?	.	?	29µM*
C=CCC[C@H](Cc1ccc(F)cc1)C(=O)OC[C@@H](NC(=O)[C@H](CC=C)CC(=O)NCCO)c1ccccc1	-13	0%	?	7%	0%	21µM*
Nc1nc(SCc2ccccc2)c2ncn(Cc3ccccc3)c2n1	-64*	-34%	?	-12%	-15%	?
SMILES	IL-1B inflam inh	HepG2 viability	DT40 TDP1 no CPT	S-ASM inh	TGFb inhibitor	TDP1 cell CPT
Cc1ccc(C)c(NC(=O)c2ccc3c(O)c(S(=O)(=O)c4ccc(Cl)cc4)c(=O)[nH]c3c2)c1	.	-15%	9%	.	-27%	10%
CCN(CC(=O)Nc1ccc(OC)cc1)C(=O)c1cccc(S(=O)(=O)N2CCN(c3ccccc3)CC2)c1	-30	-55%	-16%	.	?	-5%
O=c1cnc2cnc(Oc3cccc(Cl)c3)nc2n1Cc1ccc(F)cc1	.	.	23µM*	.	.	?
O=C(CCN1C(=O)c2ccccc2C1=O)C1=NN[C@@H]2C(=O)N(c3ccc4c(c3)OCCO4)C(=O)[C@H]12	13	-21%	-4%	-2%	-12%	0%
Cc1ccc(NC(=O)COC(=O)c2ccc3c(c2)OCCO3)cc1	9	-2%	-19%	0%	2%	-26%
CCN(CC(=O)Nc1ccc(OC)cc1)C(=O)c1ccc(N2C(=O)CCC2=O)cc1	-14	12%	3%	3%	-7%	6%
Cc1ccc(S(=O)(=O)N(C)C)cc1NC(=O)c1ccccc1SCC(=O)N1CCCC1	-7	-15%	?	7%	3%	-10%
CCOC(=O)c1sc2ccccc2c1S(=O)(=O)N1CCN(c2cccc(C)c2)C(C)C1 (stereo not drawn)	.	-7%	?	.	-12%	?
CCc1ccc(C(O)c2ncc(-c3ccccc3C(F)(F)F)[nH]2)cc1 (stereo not drawn)	-4	-9%	?	.	-9%	29µM*
O=C(Nc1ccc2c(c1)OCO2)N1CCN(c2ncc(C(F)(F)F)cc2Cl)CC1	-61*	-22%	12µM*	-10%	-2%	21µM*
O=C1CSC(c2ccccc2O)N1Cc1ccccc1 (stereo not drawn)	27	-2%	-19%	5%	0%	?
O=C(/C=C/c1cccc(Br)c1)NC1CCN(Cc2ccccc2)CC1	-78*	-50%	23µM*	1%	17%	?
Cn1c(=O)c2c(-c3ccccc3Br)n(C(C)(C)C)cc2n(C)c1=O	.	-19%	12µM*	.	-21%	16µM*
COc1ccc(Cn2cc(CN3CCc4onc(-c5ccc(Br)cc5)c4C3=O)nn2)cc1	0	.	21µM*	.	.	16µM*
Cc1ccc(S(=O)(=O)N2CCOCC2)cc1NC(=O)c1cc2c(s1)CCC2	?	-17%	16µM*	7%	-4%	?
CC(=O)c1ccc2c(c1)N(C)c1ccccc1S2	-16	-32%	?	-11%	9%	-20%
Cc1c(C2CC(=O)N(c3ccccc3)C2=O)[nH]n(-c2ccccc2)c1=O (stereo not drawn)	7	9%	?	2%	-6%	16µM*
Cc1ccc(-c2noc(CSc3nnc(Cc4ccccc4)n3-c3ccc(Cl)cc3)n2)cc1	-24	-32%	-30%	-27%	?	-15%
CC(=O)c1cccc(NC(=O)CCc2nnc3ccc(NCc4ccc5c(c4)OCO5)nn23)c1	112	-3%	13%	-2%	-6%	-20%
